In the library only some 2.6% were active in any assay of this set; here they are far more common.
Myeloid diff MLP: induction of myeloid progenitor differentiation, primary screen, cell-based, flow cytometry, MLPCN library. 360,000 tested, 1% active. calls only at 10 µM. ER-HoxA9 myeloid progenitors, lysozyme-GFP differentiation;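 active = normalized GFP-positive differentiation at or above the plate's own cutoff, the solvent-only control mean plus 3 SD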;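 also: cells exposed to compound for four days before flow analysis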
CRFR2-BP ag: agonists of CRF-BP/CRF-R2 complex, primary screen, cell-based, HEK293, calcium dye fluorescence, uHTS | calcium dye fluorescence (FLIPR); percent of saturating CRF peptide response | AID 588473, 2011 | activation, % at 13.2 µM | 350,000 tested, 0.46% active;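 active = activation of at least 50%, plus an integration ratio under a set limit after plate pattern correction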;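 also: plate controls were neutral control wells without compound for no effect and CRF at EC100 for full effect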
CRFR2-BP antag: antagonists of CRF-BP/CRF-R2 complex, primary screen, cell-based, HEK293, calcium dye fluorescence, uHTS; CRF-induced calcium fluorescence; inhibition, % at 11.8 µM; 350,000 tested, 0.59% active; AID 588475, 2011;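 active = inhibition of the ligand-induced calcium signal above about 50% at the single tested concentration, limit read from the data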
IDE inh: human IDE inhibitors in live cells, primary screen, fluorescence polarization, HEK cells, FAbetaB substrate | Insulin-degrading enzyme (Homo sapiens), P14735 | inhibition, % at 5.59 µM | 320,000 tested, 0.41% active | FAbetaB cleavage;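 active = percent inhibition above the average of all tested compounds plus 3 SD, set per screening campaign, cut at about 16% in these data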;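 also: IDE supplied by intact live HEK cells; FP after avidin binding of uncleaved biotin substrate so inhibition keeps polarization high; 0% = DMSO wells and 100% = 60 µM reference IDE inhibitor Ii1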
IDE act: human IDE activators in live cells, primary screen, fluorescence polarization, HEK cells, FAbeta-B substrate; 340,000 tested, 0.073% active; activation, % at 5.96 µM; FAbeta-B cleavage; 0% vehicle, 100% cell-free pure enzyme wells; Insulin-degrading enzyme (Homo sapiens), P14735;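 active = activation above the mean of all tested compounds plus 3 SD, set per screening campaign, cut at about 17% in these data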
TPT1 inhibitor: Candida albicans TPT1 enzyme inhibitors, primary screen, biochemical, fluorescence polarization. tRNA 2'-phosphotransferase TPT1 (Candida albicans SC5314). inhibition, % at 5 µM. recombinant caTPT1, FP RNA substrate dephosphorylation. AID 1962, 2009. 300,000 tested, 0.81% active;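 active = inhibition above the mean of all tested compounds plus 3 SD, set per screening campaign, cut at about 24% in these data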;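 also: plate controls were DMSO alone for no effect and ferristatin control at 100 nM for full effect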
TPT1 inh confirm: Candida albicans TPT1 inhibitors, confirmation, biochemical, fluorescence polarization, triplicate; shares compounds with TPT1 inhibitor; recombinant caTPT1, RNase T1 coupled; inhibition, % at 5 µM; 2,400 tested, 74% active; AID 2149, 2009;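 active = inhibition above the primary screen limit, the mean inhibition of all tested compounds plus 3 SD, cut at about 25% in these data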
RNase T1 counter: RNase T1 inhibitors, counter-screen for TPT1 inhibitor project, biochemical, fluorescence polarization; RNase T1 cleavage, 1536-well; inhibition, % at 5 µM; AID 2153, 2009; 2,400 tested, 83% active; shares compounds with TPT1 inhibitor;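 active = inhibition above the solvent-only control well mean plus 3 SD, limit set per screening run, cut at about 23% in these data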;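 also: plate controls were DMSO wells with enzyme for no effect and wells without RNase T1 for full effect; inhibitors block cleavage so intact labeled substrate keeps polarization high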
Target sequence (P00651 whole entry, looked up): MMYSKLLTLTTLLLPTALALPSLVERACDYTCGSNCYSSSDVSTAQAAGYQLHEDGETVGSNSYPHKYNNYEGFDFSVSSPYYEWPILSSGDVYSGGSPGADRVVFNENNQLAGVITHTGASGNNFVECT
An asterisk follows results filed as active; i = inactive; / = no result given; + = active, no number.

SMILES	Myeloid diff MLP	CRFR2-BP ag	CRFR2-BP antag	IDE inh	IDE act	TPT1 inhibitor	TPT1 inh confirm	RNase T1 counter
CC(OC(=O)c1nc(Cl)ccc1Cl)C(=O)Nc1ccc2c(c1)OCCO2 (stereo not given)	i	0	-2	-3	1	-3	/	/
O=C1/C(=C/c2cccc(O)c2)SC(=S)N1CC1CCCO1 (stereo not given)	i	-1	-5	-3	3	-3	/	/
COc1ccccc1CNC(=O)C1CCC(CNS(=O)(=O)c2ccc(F)cc2)CC1 (stereo not given)	i	-2	4	3	4	-2	/	/
O=C(N/N=C/c1sc2ccccc2c1O)c1cccc2ccccc12	i	38	-29	4	-16	136*	143*	134*
COc1cccc(-n2c(SCC(N)=O)nc3ccccc3c2=O)c1	i	-1	-7	-2	5	40*	60*	75*
COCCCn1c(=O)/c(=C/c2ccccc2OC(F)F)s/c1=C(\C#N)C(=O)NCCOC	i	-2	0	/	8	/	/	/
COc1ccccc1NC(=O)c1sc2nc(-c3ccco3)ccc2c1N	i	2	-18	5	-10	28*	19	27*
CCOc1ccc(S(=O)(=O)Nc2nc3ccccc3nc2Nc2ccc(N3CCOCC3)cc2)cc1	i	77*	-26	5	2	28*	10	17
O=C(O)CSc1ncnc2scc(-c3ccc(Br)cc3)c12	i	1	1	-2	-6	35*	46*	55*
O=C(Oc1coc(CSc2ncccn2)cc1=O)c1ccccc1[N+](=O)[O-]	i	2	-5	-2	8	46*	6	10
Cc1csc(Nc2ccccc2)n1	i	0	-4	2	7	+	3	9
S=c1sc2ccccc2n1CCc1ccncc1	i	-1	-2	0	1	-2	/	/
O=C(O)c1ccc(N/N=C/C2=C(N3CCOCC3)C(=C\c3ccccc3)/CC2)cc1	i	34	-38	4	-5	101*	119*	124*
CN(C)/N=C/C=C1\CCC/C(=C/c2cccs2)C1=O	/	3	-22	6	-1	49*	56*	66*
CCN1CCN(c2ccc(S(=O)(=O)N3CCOCC3)cc2NC(=O)c2ccccc2SC)CC1	i	0	-5	1	0	-2	/	/
CC1(C(=O)NS(=O)(=O)c2ccccc2)CCN1C(=O)CCc1ccccc1 (stereo not given)	i	/	/	/	/	/	/	/
Cc1cc(C=C2C(=O)c3ccccc3C2=O)c(C)n1-c1ccc(C(=O)O)cc1	i	-2	13	4	-1	27*	35*	47*
Cc1ccc2nc(N3CCN(C)CC3)c(C#N)cc2c1	i	3	5	-1	-1	-1	/	/
COc1ccc(C(CNC(=O)c2oc3ccc(OC)cc3c2C)N2CCCC2)cc1 (stereo not given)	i	3	-4	0	-3	1	/	/
Oc1cccc(Nc2nc(-c3ccccc3Cl)nc3ccccc23)c1	i	-1	2	-1	4	4	/	/
COc1cccc(C(=O)NCC(C)(C)SCc2ccc(F)cc2)c1	i	-2	-4	-3	-1	1	/	/
Cn1c(N)c(C(=O)CSc2nc(N)cc(=O)[nH]2)c(=O)n(C)c1=O	i	1	-4	3	-6	1	/	/
CC(=O)N1CCc2c(sc(NC(=O)c3cccc(N4C(=O)CCC4=O)c3)c2C(N)=O)C1	i	4	4	5	1	33*	41*	56*
CC(C)OC(=O)CN1C(=O)S/C(=C/c2ccc(N3CCCCC3)o2)C1=O	i	7	-30	5	-28	180*	+	179*
CCn1nc(C(=O)Nc2ccc(S(=O)(=O)Nc3nccs3)cc2)c2ccccc2c1=O	i	6	-43	12	2	31*	54*	71*
SMILES	Myeloid diff MLP	CRFR2-BP ag	CRFR2-BP antag	IDE inh	IDE act	TPT1 inhibitor	TPT1 inh confirm	RNase T1 counter
COc1ccc(C=O)c(OC)c1	i	-1	-9	8	0	-6	/	/
CCOC(=O)c1ccc(N2CC(O)=C(c3nc4ccccc4c(=O)[nH]3)C2=N)cc1	i	5	-5	3	3	47*	41*	52*
Nc1nnc(SCc2nc3scc(-c4ccccc4)c3c(=O)[nH]2)s1	i	1	-3	-1	-6	36*	41*	54*
CC(C)(C)c1ccc(CC(=O)N2CCC2(C)C(=O)O)cc1 (stereo not given)	i	/	/	/	/	/	/	/
COc1ccc(Oc2nccc(-c3ccc(F)cc3)c2C#N)cc1	i	1	8	3	1	-1	/	/
O=C(O)c1cccc(Cn2c(Cl)c(/C=N/Nc3ccccc3)sc2=O)c1	i	0	6	1	-7	48*	65*	79*
CCOC(=O)C1=C(C)OC(N)=C(C#N)C1c1ccc(O)c(OC)c1 (stereo not given)	i	0	-2	9	-8	-1	/	/
CC/C(C)=N\N=C\c1c(O)n(CC)c2cc(C3=NNC(=O)CC3)ccc12	i	1	-31	0	3	51*	35*	47*
CC(=O)Oc1ccc(C(=O)Nc2ccccc2C(=O)N2CCCC2)cc1	i	-2	19	5	3	49*	4	8
COc1cccc(OCCSc2nc(N)cc(N)n2)c1	i	1	10	1	9	3	/	/
COc1cc(/C=C2\SC(=Nc3cccnc3)NC2=O)cc(OC)c1OC	i	-1	-6	12	/	52*	73*	84*
Cc1cc(C)c(CSc2ncnc3nc[nH]c23)c(C)c1	i	-1	2	-2	1	-6	/	/
C/C(=N\Nc1ccc([N+](=O)[O-])cc1)c1ccc(N)cc1	i	0	24	7	-5	37*	34*	46*
Cc1cc(NC(=O)CCN2CCC(C)CC2)ccc1Br	i	5	-14	/	7	/	/	/
